What all share (experiment): NCI-60 one-dose screen, 48 h (100 = growth as untreated, 0 = no growth, -100 = all killed)
The test system of one test is SK-MEL-2 melanoma. As to conditions: 10 µM unless noted.
In the next test the test system is SN12C renal. The settings on record: 10 µM unless noted.
For the next test, the system named is UO-31 renal. As to conditions: 10 µM unless noted.
In a further test the test system is TK-10 renal. As to conditions: 10 µM unless noted.
A further test concerns CAKI-1 renal. As to conditions: 10 µM unless noted.
In another test the test system is CCRF-CEM leukemia. As to conditions: 10 µM unless noted.
The next test concerns SR leukemia. As to conditions: 10 µM unless noted.
In a further test the test system is RPMI-8226 leukemia. As to conditions: 10 µM unless noted.
The subject of the next test is OVCAR-8 ovarian. The settings on record: 10 µM unless noted.
The test system of a further test is OVCAR-5 ovarian. The settings on record: 10 µM unless noted.
In another test the test system is OVCAR-4 ovarian. The settings on record: 10 µM unless noted.
In another test the test system is SK-OV-3 ovarian. As to conditions: 10 µM unless noted.
Another test relates to IGROV1 ovarian. The settings on record: 10 µM unless noted.
Another test relates to OVCAR-3 ovarian. The settings on record: 10 µM unless noted.
Another test has as its system HS 578T breast. The settings on record: 10 µM.
In the next test the test system is EKVX NSCLC. The settings on record: 10 µM unless noted.
In a further test the test system is ACHN renal. The settings on record: 10 µM unless noted.
A further test has as its system MOLT-4 leukemia. As to conditions: 10 µM unless noted.
A further test concerns NCI/ADR-RES ovarian. As to conditions: 10 µM unless noted.
A further test has as its system A498 renal. The settings on record: 10 µM unless noted.

About 83,000 compounds went through this panel and 20% of them were active in at least one assay; those are over-represented in the sample as a whole.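 Cell lines were cultured in 96-well plates, exposed to a single compound concentration, and assessed for percent growth 48 hours later.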 A number with no mark means an inactive call. Activity calls are given as the source filed them. The calls were made as follows: active = growth percent below 10; inactive = the rest.

Turning to `CCOC(=O)Nc1ccc2nc(-c3cscn3)[nH]c2c1`, the growth is 32.4% in the test with SK-MEL-2 melanoma; 51.1% with SN12C renal; 50.9% in the test with UO-31 renal; 63.2% with TK-10 renal; 39.3% with CAKI-1 renal; 70.8% in the test with CCRF-CEM leukemia. Further, the growth with SR leukemia was 23.3%; in the test with RPMI-8226 leukemia, 43.1%; in the test on OVCAR-8 ovarian, 57.8%; with OVCAR-5 ovarian it was 85.9%; in the test with OVCAR-4 ovarian it was 89.7%; with SK-OV-3 ovarian it was 56.5%. For the same compound, the figures for the growth in the test with IGROV1 ovarian, in the test on OVCAR-3 ovarian and in the test on HS 578T breast were 42.6%, 22.8% and 64.7%, respectively.

In the case of `CC1(C)C(N(O)C(=O)Nc2ccc(Cl)cc2)N(c2ccc(Cl)cc2)C(=O)N1CC(=O)N/N=C/C=C/c1ccc([N+](=O)[O-])o1` (stereo unspecified), the growth was 29.8% in the test with EKVX NSCLC; -21.4% (active) with SN12C renal; 12.8% with UO-31 renal; 4.58% (active) in the test on TK-10 renal; 9.18% (active) in the test on ACHN renal; 68% with CAKI-1 renal. In addition, the growth was -21.5% (active) in the test with MOLT-4 leukemia; -13.1% (active) in the test on SR leukemia; -23.7% (active) in the test with RPMI-8226 leukemia; 3.32% (active) in the test with OVCAR-8 ovarian; 6.4% (active) with OVCAR-5 ovarian; 14.9% in the test on OVCAR-4 ovarian. For the same compound, the growth in the test with SK-OV-3 ovarian was 57.8%; in the test on IGROV1 ovarian it was -5.58% (active); in the test with OVCAR-3 ovarian, -26.8% (active); in the test with HS 578T breast it was -11.4% (active); with NCI/ADR-RES ovarian, 95%.

As for `O=C(Oc1c(Cl)c(Cl)c(Cl)c(Cl)c1Cl)C1CCCN1C(=O)OCc1ccccc1` (stereo unspecified), the growth with SK-MEL-2 melanoma is 69.9%; in the test with SN12C renal it was 60%; with UO-31 renal, 56.1%; in the test on ACHN renal, 17%; in the test on CAKI-1 renal, 90.4%; in the test on A498 renal, 12.3%. Moreover, the growth in the test on CCRF-CEM leukemia is 10.8%; with MOLT-4 leukemia, 15.5%; in the test with SR leukemia, 30.1%; in the test with RPMI-8226 leukemia, 6.32% (active); in the test on OVCAR-8 ovarian, 34.7%; in the test with OVCAR-5 ovarian, 94.9%. Also, the growth is 51% in the test with OVCAR-4 ovarian; 46.4% in the test with SK-OV-3 ovarian; 37.3% with IGROV1 ovarian; 79.1% in the test on OVCAR-3 ovarian; 73.2% in the test on HS 578T breast; 27.6% in the test with NCI/ADR-RES ovarian.

As for `Cc1cccc(C(=O)O)n1`, the growth in the test on EKVX NSCLC is 93.9%; in the test on SN12C renal, 102%; in the test with UO-31 renal, 72.3%; with TK-10 renal it was 109%; in the test with ACHN renal, 102%; in the test with CAKI-1 renal, 69.8%. Further, the growth is 116% in the test with A498 renal; 146% in the test with CCRF-CEM leukemia; 120% with SR leukemia; -8.6% (active) in the test on RPMI-8226 leukemia; 74.4% with OVCAR-8 ovarian; 100% in the test with OVCAR-5 ovarian. Besides, the growth in the test with OVCAR-4 ovarian is 101%; in the test with SK-OV-3 ovarian, 119%; in the test with IGROV1 ovarian, 72%; in the test on OVCAR-3 ovarian it was 115%; with HS 578T breast, 118%; in the test on NCI/ADR-RES ovarian, 107%.

Consider `Cc1cc(C)c([O-])c(CN(C)CCN(C)Cc2cc(C)cc(C)c2[O-])c1.O=C([O-])c1cccc(C(=O)[O-])n1.[Ti+4]`, for which the growth is 27.1% in the test with EKVX NSCLC; 27.4% in the test with SN12C renal; -9.59% (active) in the test with UO-31 renal; -20.6% (active) in the test with TK-10 renal; 19.4% in the test with ACHN renal; 24.6% in the test on CAKI-1 renal. For the same compound, the growth is -86.2% (active) in the test with A498 renal; -2.1% (active) in the test with CCRF-CEM leukemia; -5% (active) in the test with MOLT-4 leukemia; -25.9% (active) with RPMI-8226 leukemia; 20.9% in the test on OVCAR-8 ovarian; 22.1% with OVCAR-5 ovarian. Further, the growth was 22% in the test on OVCAR-4 ovarian; 34.3% with SK-OV-3 ovarian; 6.22% (active) in the test on IGROV1 ovarian; 9.53% (active) in the test on OVCAR-3 ovarian; 0.477% (active) with HS 578T breast; 7.88% (active) in the test with NCI/ADR-RES ovarian.

As to `CCc1ccc2c(c1)N(CCO)C1=C(C(=O)OC1)C2c1cccc(Cl)c1` (stereo unspecified), the growth in the test on EKVX NSCLC was 43%; with SN12C renal, 38.7%; in the test on UO-31 renal, 34.9%; with TK-10 renal it was 49.9%; with ACHN renal, 42%; in the test on CAKI-1 renal, 27.6%. Further, the growth in the test with A498 renal was -1.08% (active); with CCRF-CEM leukemia, 10.5%; in the test with MOLT-4 leukemia, 17.6%; in the test on SR leukemia, 20.2%; with RPMI-8226 leukemia it was 20.3%; with OVCAR-8 ovarian, 27%. Moreover, the growth is 30.3% in the test on OVCAR-5 ovarian; 63.8% in the test on OVCAR-4 ovarian; 27.2% in the test on SK-OV-3 ovarian; 31.2% in the test on IGROV1 ovarian; -35.9% (active) with OVCAR-3 ovarian; 7.46% (active) in the test on HS 578T breast. Also, the growth with NCI/ADR-RES ovarian is 8.16% (active).

`Cc1nc2c(-c3cnc(N)nc3)nc(N3CCOCC3)nc2n1C(C)C`: the growth in the test on EKVX NSCLC was 9.04% (active); in the test with SN12C renal it was 12.8%; in the test on UO-31 renal it was -12.1% (active); with TK-10 renal, -33% (active); with ACHN renal, 2.76% (active); in the test on CAKI-1 renal, 0.604% (active). The growth with A498 renal is -39.2% (active); in the test on MOLT-4 leukemia, 6.75% (active); with SR leukemia, 7% (active); in the test with RPMI-8226 leukemia, 12.8%; in the test with OVCAR-8 ovarian, -8.95% (active); with OVCAR-5 ovarian it was 7.67% (active). The growth with OVCAR-4 ovarian was -3.01% (active); in the test on SK-OV-3 ovarian it was -39.7% (active); in the test with IGROV1 ovarian it was -24.7% (active); in the test on OVCAR-3 ovarian it was 10%; with NCI/ADR-RES ovarian it was -5.49% (active).

For `COC(=O)C1(C)COP(=O)(NC23CC4CC(CC(C4)C2)C3)OC1` (stereo unspecified), the growth was 98.4% in the test on EKVX NSCLC; 113% in the test on SN12C renal; 87.2% in the test on UO-31 renal; 96.7% with TK-10 renal; 103% in the test on ACHN renal; 103% in the test with CAKI-1 renal. For the same compound, the growth in the test with A498 renal was 103%; in the test on CCRF-CEM leukemia, 98.2%; in the test with SR leukemia, 114%; in the test on RPMI-8226 leukemia it was 95.6%; with OVCAR-8 ovarian, 107%; in the test on OVCAR-5 ovarian, 113%. Also, the growth is 97.7% in the test on OVCAR-4 ovarian; 100% in the test on SK-OV-3 ovarian; 106% with OVCAR-3 ovarian; 102% in the test on HS 578T breast; 93.9% in the test with NCI/ADR-RES ovarian.

In the case of `O=C(C(Br)C(Br)c1ccccc1)C(Br)C(Br)c1ccccc1` (stereo unspecified), the growth is -28.7% (active) in the test on SK-MEL-2 melanoma; -30.5% (active) in the test with SN12C renal; -96.6% (active) in the test with UO-31 renal; -87.9% (active) with TK-10 renal; -96% (active) in the test with ACHN renal; 84.6% with A498 renal. In addition, the growth with CCRF-CEM leukemia was -43.8% (active); with SR leukemia, -44.9% (active); in the test on RPMI-8226 leukemia it was -36.6% (active); in the test with OVCAR-8 ovarian it was -10.8% (active); in the test with OVCAR-5 ovarian, -57.4% (active); in the test with OVCAR-4 ovarian, 34.9%. The growth is 83.1% with SK-OV-3 ovarian; -49.5% (active) in the test with IGROV1 ovarian; -79.9% (active) in the test on OVCAR-3 ovarian; 39.4% in the test on HS 578T breast; 17.1% with NCI/ADR-RES ovarian.
